Compounds with a hit are over-represented: about 12% of the library has one in this group of screens.
Pf growth 48h: Primary qHTS for delayed death inhibitors of the malarial parasite plastid, 48 hour incubation; Potency, µM (doses to about 28.7 µM), actives largely listed as inhibitors; P. falciparum luciferase growth in erythrocytes, 48 h; 310,000 compounds, 5.9% hits; AID 504832, 2011
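Compounds are pin-transferred into medium, infected erythrocytes (2% hematocrit, 0.1% parasitemia final) are added, and plates sit one parasite generation at 37 C in 5% CO2. Detection reagent is then added and luminescence measured.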
AmpC inh detg: qHTS Inhibitors of AmpC Beta-Lactamase (assay with detergent) | P00811 | AmpC hydrolysis of nitrocefin, absorbance 480 nm, 0.01% Triton | Potency, µM (doses to about 114 µM), most hits filed as inhibitors | 370,000 compounds, 0.041% hits | AID 485294, 2010; note: nearly all actives have a fitted effect of over 25% in size
Target sequence (P00811 whole entry, looked up): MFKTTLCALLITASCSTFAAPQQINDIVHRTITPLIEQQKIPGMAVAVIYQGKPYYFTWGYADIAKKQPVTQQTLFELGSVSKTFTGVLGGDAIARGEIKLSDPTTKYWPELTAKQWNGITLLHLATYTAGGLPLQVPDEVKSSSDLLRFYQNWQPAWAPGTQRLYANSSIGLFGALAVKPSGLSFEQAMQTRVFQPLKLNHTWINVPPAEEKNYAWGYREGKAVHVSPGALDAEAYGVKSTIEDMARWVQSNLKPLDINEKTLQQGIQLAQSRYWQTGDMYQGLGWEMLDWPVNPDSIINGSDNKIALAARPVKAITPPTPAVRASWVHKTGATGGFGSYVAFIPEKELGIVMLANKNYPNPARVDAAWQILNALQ
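AmpC (5.3 nM in the dispensed reagent) in 20 mM phosphate pH 7.0 with 0.01% (detergent screen) or 0.0001% Triton X-100 was preincubated with compounds for 15 min at room temperature. Nitrocefin was then added from an 800 uM solution, and hydrolysis was followed at 480 nm.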
SARS PLP yeast: qHTS of Yeast-based Assay for SARS-CoV PLP; S. cerevisiae expressing SARS-CoV PLpro, growth rescue; Potency, µM (top dose mostly 32.9 µM), most hits filed as activators; 330,000 compounds, 0.19% hits; calls by dose curve; note: nearly all actives have a fitted effect of over 55% in size
Pf growth 96h: Primary qHTS for delayed death inhibitors of the malarial parasite plastid, 96 hour incubation | P. falciparum luciferase reporter growth, 96 h | Potency, µM (titrated, usually from 28.7 µM), most hits filed as inhibitors | 320,000 compounds, 6.9% hits | AID 504834, 2011
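Luminescence readout: decreased luciferase signal marks inhibited growth of reporter-expressing P. falciparum in infected red cells (2% hematocrit, 0.05% parasitemia final), exposed to compound two generations (96 h, 37 C, 5% CO2).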
Sm TGR block: qHTS Assay for the Inhibitors of Schistosoma Mansoni Peroxiredoxins. Schistosoma mansoni thioredoxin glutathione reductase (TGR), Q962Y6. purified TGR, DTNB reduction, TNB absorbance 405 nm. Potency, µM (doses to about 114 µM), hits mostly inhibitors. 360,000 compounds, 3% hits; note: nearly all actives have a fitted effect of over 60% in size
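First, TGR (20 nM dispensed) and NADPH were mixed with compound. Second, a 15 min room-temperature incubation followed. Third, further NADPH and then DTNB were added to start the reaction. Finally, TNB absorbance was monitored kinetically.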
AmpC inh no detg: qHTS Inhibitors of AmpC Beta-Lactamase (assay without detergent); AmpC nitrocefin hydrolysis, absorbance 480 nm, 0.0001% Triton; Potency, µM (series often up to 57.1 µM), actives largely listed as inhibitors; 330,000 compounds, 0.52% hits; P00811; AID 485341, 2010; note: nearly all actives have a fitted effect of over 20% in size
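AmpC (5.3 nM in the dispensed reagent) in 20 mM phosphate pH 7.0 with 0.01% (detergent screen) or 0.0001% Triton X-100 was preincubated with compounds for 15 min at room temperature. Nitrocefin was then added from an 800 uM solution, and hydrolysis was followed at 480 nm.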
Large screens that a line does not name were inactive. Unless noted, calls come from the whole dose curve; as a rule, active = well fitted curve in the direction sought with a large enough effect; inconclusive = small, poorly fitted or top-dose-only effect, or another doubt; inactive = no such curve, though single readings can be large; an effect the other way counts as inactive or inconclusive.

Cc1cccc(OCc2nc(C#N)c(N3CC(C)CC(C)C3)o2)c1 (stereo unspecified)	AmpC inh detg inconclusive, Pf growth 96h 13.1µM (no result: Pf growth 48h)
COc1ccc(C2/C=C\CN(C(=O)c3ccccc3)[C@H](Cc3ccccc3)C(=O)N2Cc2ccc(F)cc2)cc1 (stereo partly specified)	Pf growth 48h inconclusive, Pf growth 96h inconclusive
O=C(CSCc1c(F)cccc1Cl)NCc1ccco1	Pf growth 48h inconclusive
COc1ccc(NC(=O)C2C3CCC4C(CCC32)C4(Cl)Cl)cc1 (stereo unspecified)	Pf growth 96h 5.2µM
CCCCn1nc2cc(C(=O)NCc3ccccc3)ccc2c1OCC	Pf growth 96h inconclusive
COC(=O)c1cc(OC)c(OC)cc1NCC(=O)Nc1ccc(OC)c(OC)c1	Pf growth 48h inconclusive
Cc1ccc(OCC(=O)NNC(=O)C(C)Sc2ncnc3sc(C)c(C)c23)cc1 (stereo unspecified)	none
CCOc1ccccc1C(=O)Nc1ccc(C(=O)c2ccccc2)cc1	Sm TGR block 4.5µM
Oc1c(Cl)cc(Cl)cc1/C=N/c1nc(-c2ccc(Cl)cc2)cs1	Pf growth 96h inconclusive, Sm TGR block inconclusive, AmpC inh no detg inconclusive
COc1ccc([C@]23Cc4c(ccc5ccccc45)C(O2)C2=C(CCCC2=O)O3)cc1	Pf growth 96h inconclusive
CCc1ccccc1Nc1nc(-c2cccnc2)cs1	Pf growth 48h 12µM, AmpC inh detg inconclusive, Pf growth 96h 9.3µM
CCOC(=O)CN1C(=O)C(Sc2n[nH]c(-c3cccc(C)c3)n2)CCc2ccccc21 (stereo unspecified)	Pf growth 48h 13µM, Pf growth 96h 9.3µM
CN(Cc1ccccc1)CC(O)COc1ccc(CNCCCOc2cccnc2)cc1 (stereo unspecified)	Pf growth 48h 2.1µM, Pf growth 96h inconclusive
Cc1ccc2nc(SCC(=O)NCC3CCCO3)c(C#N)cc2c1 (stereo unspecified)	none (no result: Pf growth 96h)
Cc1ccc(C)c(N2CCN(C(=O)Cn3cccc3)CC2)c1	AmpC inh detg inconclusive, Sm TGR block 39.8µM
CN(Cc1ccccc1)C(=O)CCS(=O)(=O)c1ccc2c(c1)n(C)c(=O)c(=O)n2C	AmpC inh detg inconclusive, Sm TGR block 22µM, AmpC inh no detg 0.5µM
Fc1ccc(-c2nnc(CN3CCN(c4ccccn4)CC3)o2)cc1	none (no result: Pf growth 48h, SARS PLP yeast, Pf growth 96h, AmpC inh no detg)
CC#CC[N+](C)(C)CCCCCCCCCC	Pf growth 48h 0.738µM, Pf growth 96h inconclusive
Cc1c(-c2ccccc2)oc2c(C(=O)N3CCN(c4ccc([N+](=O)[O-])cc4)CC3)cccc2c1=O	Pf growth 48h inconclusive, AmpC inh detg inconclusive, Pf growth 96h inconclusive
CCCn1c2ccccc2c2nnc(SCC(=O)OC)nc21	AmpC inh detg inconclusive
C=CCn1cnc2c(c1=O)c1nc3ccccc3nc1n2/N=C/c1ccccn1	SARS PLP yeast inconclusive, Pf growth 96h 1.9µM
O=S(=O)(c1ccc(OCc2ccc(Br)cc2)cc1)N1CCOCC1	Pf growth 96h 6.57µM
CCCOc1ccc(/C(O)=C2/C(=O)C(=O)N(CCN(C)C)C2c2ccco2)cc1 (stereo unspecified)	Pf growth 96h inconclusive, Sm TGR block 44.7µM
CCOC(=O)CS(=O)(=O)c1nc(-c2ccc(F)cc2)cc(C(F)(F)F)n1	Sm TGR block 2.8µM (no result: Pf growth 96h)
c1ccc(CSCc2cn3ccsc3n2)cc1	none (no result: Pf growth 96h)
CCCSc1ccc([C@@H]2[C@H]3C(=O)N(CC)C(=O)[C@H]3[C@]3(C(=O)OC)CCCN23)cc1	Pf growth 48h 9.3µM, Pf growth 96h 15µM
O=C(C[C@H]1C[C@H](C(=O)N2CCCCC2)[C@@]2(CCc3ccccc3)c3[nH]c4cc(-c5ccco5)ccc4c3CCN2C1=O)NCCC1=CCCCC1	none (no result: Pf growth 48h, AmpC inh detg, Pf growth 96h, Sm TGR block)
O=C(NC1CCCCCC1)c1cccs1	Pf growth 48h inconclusive
CCOc1ccc(N=C2NC(=O)C(CC(=O)O)S2)cc1 (stereo unspecified)	none
Cc1ccccc1C(=O)Nc1ccc(S(=O)(=O)N2CCCC2)cc1	AmpC inh detg inconclusive
O=C(CN1C(=O)C2CCCCC2C1=O)Nc1nc(-c2ccccn2)cs1 (stereo unspecified)	Pf growth 96h inconclusive (no result: Pf growth 48h)
OCC[C@H]1C[C@@H](O)[C@H](O)[C@@]2(Cc3ccccc3CO2)O1	none
COc1ccc(C2c3[nH]c4ccccc4c3CCN2CCCn2cccn2)c(C)c1C (stereo unspecified)	Pf growth 48h inconclusive, Pf growth 96h 11.7µM
Cc1cc(NS(=O)(=O)c2ccc3nc(-c4ccccc4)[nH]c3c2)ccc1Br	none (no result: Pf growth 48h, SARS PLP yeast, Pf growth 96h, AmpC inh no detg)
c1ccc2c(c1)OCC(c1csc3ncnc(N4CCCC4)c13)O2 (stereo unspecified)	Pf growth 96h 9.28µM (no result: Pf growth 48h)
COc1ccccc1N1CCN(C(=O)c2c(C)cc(=O)oc2C)CC1	AmpC inh detg inconclusive (no result: Pf growth 96h)
Cc1cccc(NC(=O)Nc2nnc(N3CCCCC3C)s2)c1C (stereo unspecified)	Pf growth 96h 2.1µM (no result: Pf growth 48h)
NC(=O)C1(N2CCCCC2)CCN(C(=O)Nc2ccc(F)cc2F)CC1	none (no result: Pf growth 48h, SARS PLP yeast, Pf growth 96h, AmpC inh no detg)
CC(=O)Nc1ccc(OCC(O)CN2CCN(c3ccc(Cl)cc3)CC2)cc1 (stereo unspecified)	Pf growth 48h inconclusive, Pf growth 96h inconclusive
CSc1ccc(CSCC(=O)N2CCN(S(=O)(=O)c3ccc(C)cc3C)CC2)cc1	Pf growth 48h 11.7µM, AmpC inh detg inconclusive
Cc1ccc(S(=O)(=O)N2CCCCC2)cc1NC(=O)COc1ccccc1F	none
COc1ccc(NC(=O)CCC(=O)N/N=C/c2ccc([N+](=O)[O-])s2)cc1	Pf growth 48h 7.38µM, Pf growth 96h inconclusive, Sm TGR block inconclusive
O=C(c1ccc2c3c(cccc13)CC2)C1CCCN(C(=O)c2cc[n+]([O-])cc2)C1 (stereo unspecified)	Pf growth 96h 2.94µM
COC(=O)c1nnn(CC(=O)Nc2c(C)cccc2C)c1N	AmpC inh detg inconclusive (no result: Pf growth 48h, SARS PLP yeast, Pf growth 96h, AmpC inh no detg)
O=C1NC(=O)N(c2ccccc2)C(=O)/C1=C\c1ccc2c3c(cccc13)CC2	Sm TGR block 25µM
Cc1ccc(CN2CCN(Cc3cccc(-n4cccn4)c3)CC2CCO)cc1 (stereo unspecified)	none
N#CC1=C(N)NC(SCC(=O)Nc2ccccc2)=C(C#N)C12CCCCC2	Pf growth 48h inconclusive, AmpC inh detg inconclusive, Pf growth 96h 13.1µM
COc1ccc(NC(=S)NC(=O)/C=C/c2ccco2)cc1	Sm TGR block 10µM, AmpC inh no detg 16µM
COc1cccc(CN2CC(C(=O)NCCCc3ccc(C)cc3)CCC2=O)c1 (stereo unspecified)	none
Cc1cccc(NC2=Nc3ccccc3N3C2=Nc2c(c(C)nn2-c2ccccc2)C3c2ccc(O)c(O)c2)c1 (stereo unspecified)	Pf growth 48h inconclusive, AmpC inh detg inconclusive, Pf growth 96h 11.7µM
